Compound activity as filed in PubChem BioAssay.
Rows were chosen to be rich in hits. Some 2.6% of all compounds tested hit in one or more screens of this group.
Granule exo inh: LAMP-1 surface exposure blockers, TALL-104 cells – cell-based, flow cytometry, MLPCN library, primary screen. TALL-104 LAMP-1 surface exposure; cells stimulated with thapsigargin and PMA. inhibition, % at 10 µM. actives 0.66% (n = 360,000). AID 651702, 2012;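 active = inhibition above about 55%, limit read from the data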
Rce1 inh: yeast Rce1p protease inhibitors, primary screen, biochemical, fluorescence, cell-free homogeneous. CAAX prenyl protease 2 (Saccharomyces cerevisiae (strain ATCC 204508 / S288c)), Q03530. yeast membranes, quenched prenylated peptide cleavage fluorescence. calls only. actives 0.27% (n = 290,000). AID 2563, 2010;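 active = fall in fluorescence gain of 50% or more versus controls, with final raw signal at or below 3038400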
ABHD5-PLIN5 inh: ABHD5-PLIN5 interaction inhibitors, primary screen, cell lysate, split luciferase complementation, luminescence; Perilipin-5 (Homo sapiens) + 1-acylglycerol-3-phosphate O-acyltransferase ABHD5 (Homo …; Split G. princeps luciferase complementation, 4 h; inhibition, % at 4 µM; actives 0.78% (n = 360,000);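 active = inhibition above the mean inhibition across every tested compound plus 3 SD, cut at about 22% in these data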
Target sequence (Q00G26 whole entry, looked up): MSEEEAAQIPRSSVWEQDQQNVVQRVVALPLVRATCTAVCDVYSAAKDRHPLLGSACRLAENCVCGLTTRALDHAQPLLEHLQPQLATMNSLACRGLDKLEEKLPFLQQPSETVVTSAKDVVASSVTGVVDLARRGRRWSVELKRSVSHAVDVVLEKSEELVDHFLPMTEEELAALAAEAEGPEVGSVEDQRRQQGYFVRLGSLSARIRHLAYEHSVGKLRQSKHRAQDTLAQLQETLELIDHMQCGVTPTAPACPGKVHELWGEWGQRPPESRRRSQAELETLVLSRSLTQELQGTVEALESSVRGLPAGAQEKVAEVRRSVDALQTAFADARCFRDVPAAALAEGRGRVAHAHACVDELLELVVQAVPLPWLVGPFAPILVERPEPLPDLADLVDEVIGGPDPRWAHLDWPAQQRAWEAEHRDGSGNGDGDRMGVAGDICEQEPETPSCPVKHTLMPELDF
Target sequence (Q8WTS1 whole entry, looked up): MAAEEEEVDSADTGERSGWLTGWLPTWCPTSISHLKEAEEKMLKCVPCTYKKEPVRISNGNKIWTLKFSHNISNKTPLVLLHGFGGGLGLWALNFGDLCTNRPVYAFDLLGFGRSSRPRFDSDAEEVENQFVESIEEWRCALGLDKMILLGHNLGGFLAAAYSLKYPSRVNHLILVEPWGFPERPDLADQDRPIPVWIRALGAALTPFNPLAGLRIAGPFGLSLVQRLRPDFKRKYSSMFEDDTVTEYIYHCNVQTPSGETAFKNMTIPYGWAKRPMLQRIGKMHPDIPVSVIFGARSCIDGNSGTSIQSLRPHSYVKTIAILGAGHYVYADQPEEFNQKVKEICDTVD
M18AAP inhibitor: PfM18AAP inhibitors, malaria aminopeptidase, primary screen, biochemical, QFRET, recombinant enzyme; actives 1.2% (n = 290,000); inhibition, % at 7.35 µM; M18 aspartyl aminopeptidase (Plasmodium falciparum 3D7); H-Glu-NHMec fluorogenic cleavage;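 active = inhibition above the campaign mean inhibition over all tested compounds plus 3 SD, cut at about 28% in these data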
Platelet DG rel: inhibitors of platelet dense granule secretion, primary screen, cell-based, MLPCN, human platelets; human platelet-rich plasma, SFLLRN dense granule ATP release, luminescence; inhibition, %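 (compounds screened at 7.5 µM in platelet-rich plasma)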; actives 0.22% (n = 300,000);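 active = mean replicate score, as percent of positive control, at or above 50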
Hits are given with their value; n = inactive; u = inconclusive; x = not tested or not shown; + = active, no number.

SMILES	Granule exo inh	Rce1 inh	ABHD5-PLIN5 inh	M18AAP inhibitor	Platelet DG rel
Cc1ccc(S(=O)(=O)N(C)C[C@@H]2Oc3ccc(NC(=O)Nc4cccc5ccccc45)cc3C(=O)N([C@H](C)CO)C[C@H]2C)cc1	n	x	n	x	x
CC(OC(=O)c1ccc(S(C)(=O)=O)c([N+](=O)[O-])c1)C(=O)NC1C2CC3CC(C2)CC1C3 (configuration not stated)	n	x	23	x	x
C#CCOCCOCCOCCNc1nc(N2CCN(C(=O)CCCCCCCCCCNC(=O)[C@H](CCCCN)n3cc(CCO)nn3)CC2)nc(N2CCN(C(=O)CCCCCCCCCCNC(=O)[C@H](CCCCN)n3cc(CCO)nn3)CC2)n1	n	x	29	x	x
Cc1ccc(/C=N/Nc2ccc(C(=O)O)cc2)s1	n	n	n	n	83
CCCCN(C)C(=O)CCCc1c[nH]c2ccccc12	n	x	n	n	n
COc1cccc(N2CCN(S(=O)(=O)c3ccc(-c4coc(C)n4)cc3)CC2)c1	n	n	n	n	n
C=CCOC(=O)C1=C[C@H](c2cn(C(C)=O)c3ccccc23)C[C@H](OCCCCO)O1	n	n	n	n	n
Cc1cc(C)cc(C(=O)Nn2cnnc2)c1	n	n	n	31	n
COc1cc(/C=N/NC(=O)c2ccncc2)ccc1OC(=O)c1cc(OC)c(OC)c(OC)c1	n	+	n	n	n
CCc1nnc(N/N=C/c2ccccc2F)n1N	n	n	n	61.6	n
O=[N+]([O-])c1cnc(Sc2ccncn2)s1	61	n	n	n	n
CCOc1ccccc1CNC(=O)c1cc2occc2n1C	n	+	n	n	n
Cc1ccc2c(c1)C(=O)C(=O)N2CCOc1ccccc1	n	n	n	38.7	n
O=C(NN1CCOCC1)c1ccc(Cl)c([N+](=O)[O-])c1	n	n	n	n	n
CCOC(=O)NC1(NCc2ccccc2)Oc2ccccc2O1	n	n	n	54	n
Cc1ccc(/C=C/C(=O)Nc2nccs2)o1	n	n	n	n	n
O=C(CN1CCN(c2ccc(O)cc2)CC1)Nc1ccc(SC(F)F)cc1	n	n	n	28	n
COc1ccc(OC)c(NC(=O)Nc2c(O)ccc3ccccc23)c1	n	n	n	x	n
CC(C(=O)Nc1cc([N+](=O)[O-])ccc1Cl)N1CCN(c2ccc(O)cc2)CC1 (configuration not stated)	n	n	n	28.9	n
CCc1c(Cl)nc(N)nc1Nc1ccccc1C	n	x	n	x	x
CN(C)C(=O)C[n+]1cccc(/C=N/O)c1	n	n	n	n	n
O=S(=O)(c1cccs1)N1CCN(c2ccc(O)cc2)CC1	n	n	n	37.3	n
NNc1nc2c(Cl)c(Cl)ccc2s1	n	n	n	30	n
CCN=c1scc(-c2ccco2)n1/N=C/c1ccc(OC)c(O)c1	n	n	n	n	n
O=C(Cn1c(=O)n(Cc2ccco2)c(=O)c2c3c(sc21)CCCCC3)Nc1ccccc1	n	n	66.4	n	n
SMILES	Granule exo inh	Rce1 inh	ABHD5-PLIN5 inh	M18AAP inhibitor	Platelet DG rel
CCOC(=O)CC1C(=O)NCCN1C(=O)c1cc2c(=O)n3cccc(C)c3nc2s1 (configuration not stated)	n	+	n	n	n
S=C(NCCc1ccccc1)Nc1ccccn1	n	n	n	n	n
O=C(Cn1c(=O)n(Cc2ccco2)c(=O)c2c3c(sc21)CCCCC3)c1ccccc1	n	n	50.6	n	n
COc1cccc(CN2CCNC(=O)C2CC(=O)NCCc2cccc(C)n2)c1OC (configuration not stated)	n	n	n	n	n
CCN(CC)c1ccc(NS(=O)(=O)c2ccc3c(c2)oc(=O)n3C)c(C)c1	n	u	n	29	n
CCOC(=O)CC1Sc2ccccc2NC1=O (configuration not stated)	n	n	n	n	n
CCN(CC)CCOC(=O)c1ccc(N/C=C(/C#N)c2nc(-c3ccc4c(c3)OCO4)cs2)cc1	n	n	n	n	n
Nc1ccccc1Oc1ccc2ccccc2c1	n	+	n	n	n
Cc1ccc(Nc2nc(N/N=C/c3c[nH]c4ccccc34)nc(N3CCOCC3)n2)cc1	63.1	n	n	n	n
COc1cc2ccccc2cc1C(=O)NNC(=O)c1ccccc1O	n	n	n	n	n
O=C(OCC(=O)N1CCN(C(=O)c2ccco2)CC1)c1cc(-c2ccco2)nc2ccccc12	n	n	24	n	n
O=c1[nH]c(C2CCN(S(=O)(=O)c3ccccc3F)CC2)nc2c1nnn2Cc1ccc2c(c1)OCCO2	n	n	n	n	n
Cc1cc(/C=N/n2cnnc2)c(C)n1-c1cccc(Cl)c1	n	n	n	29	n
